In PubChem BioAssay (EPA / NIEHS):
The source made the active and inactive calls. Rule for the calls: active = hit-call score of the fitted dose curve at least 0.9, where 1 is the maximum; inactive = score below 0.9.

Experiments:
[1] = ATG_E_Box_CIS: Attagene CIS-FACTORIAL HepG2 Assay for human Enhancer Box (E-box) (AID 2282936); conditions: HepG2 E-box cis-reporter transcription, actives raise or lower the signal
Method in brief: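 Fluorescent reporter fragments separated by capillary electrophoresis gave the signal; mRNA came from HepG2 cells transfected with cis-element reporters and treated 24 h. Curves fitted bidirectionally relative to DMSO controls.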

[2] = ATG_M_61_CIS: Attagene CIS-FACTORIAL HepG2 Assay for M61 Transcription Factor (Internal Marker) (AID 2282937); conditions: HepG2 Attagene CIS-FACTORIAL M61 internal marker reporter; actives raise or lower the signal
Method in brief: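 Human liver HepG2, transient MRTU transfection (cis promoter elements), 24 h compound. Total RNA → oligo(dT) RT → PCR → FAM label → HpaI → CE. Internal background marker; bidirectional fitting, DMSO = baseline.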

[3] = ATG_EGR_CIS: Attagene CIS-FACTORIAL HepG2 Assay for human Early Growth Response 1 (EGR1) (AID 2282938); conditions: HepG2 Attagene CIS-FACTORIAL EGR reporter mRNA; actives raise or lower the signal
Method in brief: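 Transient transfection of human HepG2 with multiple cis-regulated reporter units, chemical exposure 24 h, total RNA isolated. Reverse transcription, PCR, fluorescent labelling and capillary electrophoresis quantify reporter transcripts; activity fitted bidirectionally against DMSO.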

[4] = ATG_M_19_CIS: Attagene CIS-FACTORIAL HepG2 Assay for M19 Transcription Factor (Internal Marker) (AID 2282939); conditions: HepG2 Attagene CIS-FACTORIAL M19 internal marker reporter; actives raise or lower the signal
Method in brief: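 Signals come from fluorescence of labelled reporter-specific PCR fragments resolved by capillary electrophoresis, following 24 h treatment of HepG2 cells transfected with cis-promoter reporter units; activity was fitted in both directions relative to DMSO.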

[5] = ATG_Ets_CIS: Attagene CIS-FACTORIAL HepG2 Assay for human Erythroblast Transformation Specific (ETS) (AID 2282941); conditions: HepG2 ETS cis-reporter transcription, actives raise or lower the signal
Method in brief: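 Multiplexed reporter transcript profiling: HepG2, 24 h treatment, total RNA to cDNA, PCR, 6-FAM labelling, HpaI cut, capillary electrophoresis. Gain- or loss-of-signal fitted against DMSO.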

[6] = biological target: Hepatocyte nuclear factor 3-beta (Homo sapiens) (UniProt Q9Y261); test: ATG_FoxA2_CIS: Attagene CIS-FACTORIAL HepG2 Assay for human Forkhead box A2 (FOXA2) (AID 2282942); conditions: HepG2 cis-reporter transcription factor activity, 24 h; actives raise or lower the signal
Sequence of Hepatocyte nuclear factor 3-beta (Homo sapiens) (Q9Y261 whole entry, looked up): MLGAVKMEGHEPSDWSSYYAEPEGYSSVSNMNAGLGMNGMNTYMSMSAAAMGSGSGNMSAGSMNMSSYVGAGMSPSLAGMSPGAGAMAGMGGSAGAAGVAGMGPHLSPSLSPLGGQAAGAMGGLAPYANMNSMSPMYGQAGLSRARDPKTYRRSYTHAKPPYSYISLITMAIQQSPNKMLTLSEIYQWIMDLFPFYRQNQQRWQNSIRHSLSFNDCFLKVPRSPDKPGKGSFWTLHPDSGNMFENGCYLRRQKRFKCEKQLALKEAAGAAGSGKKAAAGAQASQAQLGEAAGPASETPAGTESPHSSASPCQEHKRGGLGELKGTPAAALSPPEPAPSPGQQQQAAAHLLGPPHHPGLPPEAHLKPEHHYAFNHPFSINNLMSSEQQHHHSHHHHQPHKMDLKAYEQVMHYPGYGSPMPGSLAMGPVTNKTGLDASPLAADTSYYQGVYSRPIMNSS
Method in brief: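 Transient MRTU transfection of HepG2 liver cells; 24 h treatment; total RNA → oligo(dT) RT → PCR → FAM primer extension → HpaI cut → CE. Bidirectional fit vs DMSO.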

[7] = ATG_FoxO_CIS: Attagene CIS-FACTORIAL HepG2 Assay for human Forkhead box O (FoxO) (AID 2282943); conditions: HepG2 Attagene cis-reporter, FoxO element, mRNA; actives raise or lower the signal
Method in brief: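 Endogenous transcription factor activity read from multiplexed cis-promoter reporter transcripts in transiently transfected HepG2, 24 h after dosing. Reporter RNA measured via RT-PCR plus capillary electrophoresis of FAM-labeled products; gain or loss relative to DMSO.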

[8] = ATG_GATA_CIS: Attagene CIS-FACTORIAL HepG2 Assay for human GATA Binding Protein (AID 2282944); conditions: HepG2 GATA cis-element reporter, Attagene multiplex mRNA; actives raise or lower the signal
Method in brief: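 After transfecting HepG2 cells with multiple cis-regulated reporter units, chemicals are dosed for 24 h; isolated RNA undergoes RT-PCR and fluorescent labeling before capillary electrophoresis, with activity expressed against DMSO.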

[9] = ATG_GLI_CIS: Attagene CIS-FACTORIAL HepG2 Assay for human Zinc Finger Protein GLI1 (AID 2282945); conditions: HepG2, Attagene cis-factorial reporter mRNA, GLI element; actives raise or lower the signal
Method in brief: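 Bidirectional curve fits relative to DMSO, using reporter mRNA levels from RT-PCR plus capillary electrophoresis. Cells were HepG2 transiently carrying cis-regulated reporter constructs, harvested 24 h after dosing.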

[10] = biological target: Bile acid receptor (Homo sapiens) (UniProt Q96RI1); test: ATG_IR1_CIS: Attagene CIS-FACTORIAL HepG2 Assay for human Nuclear Receptor Subfamily 1 Group H Member 4 (NR1H4), IR1 submotif (AID 2282946); conditions: IR1 reporter transcription, actives raise or lower the signal
Sequence of Bile acid receptor (Homo sapiens) (Q96RI1 whole entry, looked up): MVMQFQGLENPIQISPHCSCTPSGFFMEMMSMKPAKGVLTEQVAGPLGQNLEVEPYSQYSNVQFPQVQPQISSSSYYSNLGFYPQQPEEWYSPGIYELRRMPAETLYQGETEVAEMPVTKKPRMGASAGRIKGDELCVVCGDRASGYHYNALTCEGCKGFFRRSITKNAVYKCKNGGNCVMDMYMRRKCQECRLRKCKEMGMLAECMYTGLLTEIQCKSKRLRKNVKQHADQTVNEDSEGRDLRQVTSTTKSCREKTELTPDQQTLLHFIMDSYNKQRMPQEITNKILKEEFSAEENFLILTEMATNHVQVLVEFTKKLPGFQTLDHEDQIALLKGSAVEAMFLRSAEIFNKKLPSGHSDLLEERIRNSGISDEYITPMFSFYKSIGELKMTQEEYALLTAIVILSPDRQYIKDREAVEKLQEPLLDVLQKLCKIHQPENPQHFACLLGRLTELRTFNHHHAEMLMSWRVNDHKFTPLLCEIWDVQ
Method in brief: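 HepG2 cells transiently transfected with multiplexed cis-element reporter units read endogenous transcription factor activity. After 24 h compound exposure, reporter mRNA was quantified by RT-PCR, fluorescent labelling, HpaI digestion and capillary electrophoresis; bidirectional fitting versus DMSO baseline.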

[11] = ATG_GRE_CIS: Attagene CIS-FACTORIAL HepG2 Assay for human Glucocorticoid Response Elements (GRE) (AID 2282947); conditions: HepG2 GRE cis-reporter, Attagene multiplex mRNA; actives raise or lower the signal
Method in brief: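 Multiplexed cis-reporter mRNA induction, HepG2, 24 h post-dose. RT-PCR, FAM-labelled, HpaI-digested amplicons by CE. Bidirectional fit vs DMSO.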

[12] = ATG_ISRE_CIS: Attagene CIS-FACTORIAL HepG2 Assay for human Interferon Regulatory Factor 1 (IRF1) binding to an Interferon-Stimulated Response Element (ISRE) (AID 2282948); conditions: HepG2 ISRE cis-reporter (Attagene), mRNA transcription readout; actives raise or lower the signal
Method in brief: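 Signal reflects induction or loss of ISRE-linked reporter mRNA in transiently transfected HepG2 cells after a 24 h treatment, detected by fluorescent RT-PCR fragments on capillary electrophoresis and normalised to DMSO.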

[13] = ATG_M_32_CIS: Attagene CIS-FACTORIAL HepG2 Assay for M32 Transcription Factor (Internal Marker) (AID 2282949); conditions: HepG2 Attagene cis-factorial M32 reporter, mRNA; actives raise or lower the signal;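 note: background control marker of the multiplexed CIS panel rather than a real target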
Method in brief: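 Using DMSO as baseline, bidirectional curve fits were applied to reporter mRNA signals. These came from transiently transfected HepG2 cells exposed for 24 h, with RNA analysed by RT-PCR, FAM primer extension, HpaI digestion and CE.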

[14] = ATG_M_06_CIS: Attagene CIS-FACTORIAL HepG2 Assay for M06 Transcription Factor (Internal Marker) (AID 2282950); conditions: HepG2 Attagene CIS-FACTORIAL M06 internal marker reporter; actives raise or lower the signal
Method in brief: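 HepG2 liver cells, 24 h exposure. Reporter transcripts from transfected cis-element constructs quantified by RT-PCR/capillary electrophoresis fluorescence. Bidirectional curve fit against DMSO.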

[15] = biological target: Hypoxia-inducible factor 1-alpha (Homo sapiens) (UniProt Q16665); test: ATG_HIF1a_CIS: Attagene CIS-FACTORIAL HepG2 Assay for human Hypoxia Inducible Factor 1 (HIF1A) (AID 2282951); conditions: HepG2 Attagene cis-factorial HIF1a reporter transcription; actives raise or lower the signal
Sequence of Hypoxia-inducible factor 1-alpha (Homo sapiens) (Q16665 whole entry, looked up, the tested form may be a part): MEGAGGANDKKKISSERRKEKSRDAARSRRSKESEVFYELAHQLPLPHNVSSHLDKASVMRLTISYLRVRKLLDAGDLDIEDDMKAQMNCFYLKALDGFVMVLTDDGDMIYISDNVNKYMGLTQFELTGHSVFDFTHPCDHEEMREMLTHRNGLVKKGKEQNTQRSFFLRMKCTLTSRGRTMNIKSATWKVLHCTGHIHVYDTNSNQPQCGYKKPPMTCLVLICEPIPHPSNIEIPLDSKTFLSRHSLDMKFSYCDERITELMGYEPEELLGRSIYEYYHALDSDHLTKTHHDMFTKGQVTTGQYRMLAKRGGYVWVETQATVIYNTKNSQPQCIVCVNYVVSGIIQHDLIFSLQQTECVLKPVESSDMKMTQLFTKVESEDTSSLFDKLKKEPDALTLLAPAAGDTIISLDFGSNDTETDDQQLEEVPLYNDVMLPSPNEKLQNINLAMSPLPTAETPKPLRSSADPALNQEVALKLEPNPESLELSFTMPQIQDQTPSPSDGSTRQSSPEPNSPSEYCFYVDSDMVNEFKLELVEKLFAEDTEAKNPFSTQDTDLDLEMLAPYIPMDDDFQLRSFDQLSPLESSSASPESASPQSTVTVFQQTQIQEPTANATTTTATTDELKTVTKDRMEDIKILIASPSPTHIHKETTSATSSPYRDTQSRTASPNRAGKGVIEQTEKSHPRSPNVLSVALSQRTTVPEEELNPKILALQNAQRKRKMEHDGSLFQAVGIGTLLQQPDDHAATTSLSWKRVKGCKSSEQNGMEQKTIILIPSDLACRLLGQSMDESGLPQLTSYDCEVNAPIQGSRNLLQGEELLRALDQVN
Method in brief: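 Transient MRTU transfection of human HepG2 liver cells, 24 h compound treatment, then total RNA isolation, oligo(dT) reverse transcription, PCR amplification, fluorescent labelling and capillary electrophoresis of reporter fragments. Gain or loss relative to DMSO.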

[16] = biological target: Hepatocyte nuclear factor 6 (Homo sapiens) (UniProt Q9UBC0); test: ATG_HNF6_CIS: Attagene CIS-FACTORIAL HepG2 Assay for human Hepatocyte Nuclear Factor 6 (HNF6) (AID 2282952); conditions: HepG2 Attagene cis-factorial HNF6 reporter transcription; actives raise or lower the signal
Sequence of Hepatocyte nuclear factor 6 (Homo sapiens) (Q9UBC0 whole entry, looked up, the tested form may be a part): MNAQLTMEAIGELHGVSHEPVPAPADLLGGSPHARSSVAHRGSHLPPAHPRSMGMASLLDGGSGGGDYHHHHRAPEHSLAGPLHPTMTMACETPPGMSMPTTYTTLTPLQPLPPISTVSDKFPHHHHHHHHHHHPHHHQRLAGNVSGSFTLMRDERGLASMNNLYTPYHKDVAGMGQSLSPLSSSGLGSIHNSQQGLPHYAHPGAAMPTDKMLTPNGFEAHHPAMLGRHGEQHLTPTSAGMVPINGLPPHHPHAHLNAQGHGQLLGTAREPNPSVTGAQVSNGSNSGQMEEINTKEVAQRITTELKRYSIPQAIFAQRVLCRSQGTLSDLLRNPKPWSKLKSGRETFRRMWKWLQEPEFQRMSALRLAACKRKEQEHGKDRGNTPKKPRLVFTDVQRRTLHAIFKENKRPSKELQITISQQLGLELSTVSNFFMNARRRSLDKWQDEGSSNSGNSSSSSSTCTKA
Method in brief: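 First, HepG2 cells were transfected with the multiplexed cis reporter library and dosed with chemical for 24 h. Next, RNA was reverse-transcribed, PCR-amplified and fluorescently labelled. Finally, HpaI-digested fragments were read by capillary electrophoresis.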

[17] = biological target: Heat shock factor protein 1 (Homo sapiens) (UniProt Q00613); test: ATG_HSE_CIS: Attagene CIS-FACTORIAL HepG2 Assay for human Heat Shock Transcription Factor 1 (HSE) (AID 2282953); conditions: HepG2 HSE cis-reporter, Attagene RNA transcription; actives raise or lower the signal
Sequence of Heat shock factor protein 1 (Homo sapiens) (Q00613 whole entry, looked up, the tested form may be a part): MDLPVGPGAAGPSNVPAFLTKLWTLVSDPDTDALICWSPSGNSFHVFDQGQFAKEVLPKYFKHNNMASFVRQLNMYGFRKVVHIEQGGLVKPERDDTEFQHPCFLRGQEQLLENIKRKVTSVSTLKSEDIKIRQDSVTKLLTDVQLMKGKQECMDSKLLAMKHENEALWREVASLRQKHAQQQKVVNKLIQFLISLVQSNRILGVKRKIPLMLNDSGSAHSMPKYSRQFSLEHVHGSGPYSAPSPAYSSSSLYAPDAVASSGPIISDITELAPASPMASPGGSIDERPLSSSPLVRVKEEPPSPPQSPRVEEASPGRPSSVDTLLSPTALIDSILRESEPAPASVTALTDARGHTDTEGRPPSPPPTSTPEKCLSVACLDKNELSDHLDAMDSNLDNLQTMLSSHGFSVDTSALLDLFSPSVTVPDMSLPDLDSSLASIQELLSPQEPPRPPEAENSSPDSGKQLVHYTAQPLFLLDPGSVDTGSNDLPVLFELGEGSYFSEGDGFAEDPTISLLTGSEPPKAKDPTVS
Method in brief: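 Endogenous transcription factor activity captured via cis-promoter reporter units transfected into HepG2; treatment lasted 24 h. Fluorescence intensity of reporter fragments analysed with bidirectional curve fitting, DMSO baseline.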

[18] = ATG_MRE_CIS: Attagene CIS-FACTORIAL HepG2 Assay for human Metal Responsive Element (MRE) (AID 2282954); conditions: HepG2 MRE cis-reporter transcription, Attagene multiplex; actives raise or lower the signal
Method in brief: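 Multiplexed cis-reporter assay in human HepG2 liver cells, 24 h incubation with test chemical. Reporter transcripts measured by RT-PCR and capillary electrophoresis; values from bidirectional curve fitting versus DMSO.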

[19] = ATG_PBREM_CIS: Attagene CIS-FACTORIAL HepG2 Assay for human Phenobarbital-responsive Enhancer Module (PBREM) (AID 2282955); conditions: HepG2 PBREM cis-reporter, Attagene multiplexed transcription; actives raise or lower the signal
Method in brief: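 Endogenous transcription factors in human liver HepG2 cells drive a PBREM cis-element reporter, whose transcript level after 24 h treatment is quantified by RT-PCR with capillary electrophoresis; activity fitted in both directions against DMSO.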

Measured: AC50

COP(=S)(OC)SCN1C(=O)c2ccccc2C1=O
not listed: [19]
inactive: all other assays above

Cc1cc(N=Nc2ccccc2C)ccc1N
active: [3] 21.6 µM | [6] 15.7 µM | [15] 24.7 µM | [17] 53.8 µM | [18] 27.9 µM | [19] 33.4 µM
inactive: all other assays above

CCN(CC)CCO
not listed: [10] | [19]
inactive: all other assays above

OCCCl
not listed: [19]
inactive: all other assays above

CN(C)c1ccccc1
not listed: [19]
inactive: all other assays above

Clc1ccc(C(c2ccc(Cl)cc2)C(Cl)(Cl)Cl)cc1
active: [12] 62.2 µM | [18] 100 µM
not listed: [19]
inactive: all other assays above

O=P(OCCCl)(OCCCl)OCCCl
not listed: [19]
inactive: all other assays above

CCCCCCCCOC(=O)c1ccc(C(=O)OCCCCCCCC)c(C(=O)OCCCCCCCC)c1
active: [9] 26.3 µM | [15] 23.7 µM
not listed: [19]
inactive: all other assays above

CN(C)[C@@H]1C(=O)C(C(N)=O)=C(O)[C@@]2(O)C(=O)C3=C(O)c4c(O)cccc4[C@@](C)(O)[C@H]3C[C@@H]12
not listed: [15] | [19]
inactive: all other assays above

Clc1ccccc1Cl
inactive: all assays above

CN(C)c1ccc(C(=O)c2ccc(N(C)C)cc2)cc1
inactive: all assays above

CC(C)(O)c1cnn2c(-c3ccc(F)c(-c4c(F)cccc4C#N)c3)cnc2n1
active: [3] 2.13 µM | [15] 26.8 µM | [17] 25.8 µM | [18] 1.73 µM
not listed: [19]
inactive: all other assays above

CC(C)N(Cc1ccccc1)C(=O)C(C)(C)C
not listed: [11] | [19]
inactive: all other assays above

CCOC(=O)[C@]1(c2ccccc2)Oc2ccccc2[C@@H]1N
active: [3] 33 µM | [7] 49.5 µM | [9] 59.5 µM | [11] 52.6 µM | [12] 33 µM | [13] 52.7 µM | [15] 1.78 µM | [16] 43.3 µM | [17] 61.8 µM | [18] 33 µM | [19] 9.64 µM
inactive: [1] | [2] | [4] | [5] | [6] | [8] | [10] | [14]
